Bioassay records from PubChem BioAssay.
Most compounds without a hit are left out; they make up all but 13% or so of the library.
Cycloheximide cs = counter-screen hit for Shiga toxin inhibitors, cycloheximide; cell reporter, cycloheximide protein synthesis inhibition counterscreen; max response, %; 300,000 compounds, 12% hits; AID 2314; in the data active = max response mostly above about 13%, no sharp cut-off; inactive = mostly below about 14%; note: read at 38.3 µM for the half of the compounds with a filed dose; 0% is about no effect
FMDV inh = blocks foot and mouth disease virus. FMDV antiviral cell-based qHTS. 410,000 compounds, 1.2% hits. Potency, µM (titrated, usually from 57.9 µM), for inactives: top-dose activity change, negative = inhibition, actives largely listed as inhibitors; calls by dose curve; tested in HEK293T cells; note: read-out not given here; potency is the fitted concentration of half-maximal effect; % is set by controls: 0 for no effect and ±100 for the full control effect; nearly all actives have a fitted effect of over 45% in size
LASV entry inh = blocks Lassa virus binding to or entry into cells; 300,000 compounds, 1.2% hits; AID 540256; Lassa virus pseudotype entry inhibition, cell reporter; Potency, µM (highest dose often 37.9 µM), inactives show at the top dose activity change, negative = inhibition, actives largely listed as inhibitors; calls by dose curve; tested in HEK293 cells; note: potency is the fitted concentration of half-maximal effect; % is set by controls: 0 for no effect and ±100 for the full control effect; nearly all actives have a fitted effect of over 50% in size
Marburg entry inh = blocks Marburg virus binding to or entry into cells; Marburg virus pseudotyped entry inhibition, cell reporter; Potency, µM (top dose mostly 37.8 µM), without a hit: at the highest dose activity change, negative = inhibition, most hits filed as inhibitors; 300,000 compounds, 1.8% hits; AID 540276; calls by dose curve; tested in HEK293 cells; note: potency is the fitted concentration of half-maximal effect; % is set by controls: 0 for no effect and ±100 for the full control effect
Shiga inhibitor = blocks Shiga toxin action in Vero cells; Vero cells, Shiga toxin protein synthesis inhibition reporter; inhibition, % at 38.7 µM; 290,000 compounds, 9.2% hits; AID 2315; in the data active = inhibition mostly above about 28%, no sharp cut-off; inactive = mostly below about 43%; note: 0% is about no effect
HCV inhibitor = blocks hepatitis C virus; 340,000 compounds, 3.4% hits; AID 651820; Huh7.5.1 HCVcc-Cre infection, luciferase reporter, 44 h; Potency, µM (highest dose often 41.8 µM), without a hit: at the top dose activity change, negative = inhibition, hits mostly inhibitors; active = well fitted inhibition curve with a large enough effect; inconclusive = small, poorly fitted or top-dose-only effect, or another doubt; inactive = no such curve, though single readings can be large or run the other way; note: potency is the fitted concentration of half-maximal effect; % is set by controls: 0 for no effect and ±100 for the full control effect
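Cells (1,000/well) were plated 4 h before compound, then infected with HCVcc-Cre virus (~0.5 moi). After 44 h further culture, infection was read as luciferase luminescence following a 15 min substrate incubation at room temperature.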
The depositor's hits bear a star; i = inactive; ? = inconclusive; / = no result shown; [ ] = dose if it differs, or a comment.

SMILES	Cycloheximide cs	FMDV inh	LASV entry inh	Marburg entry inh	Shiga inhibitor	HCV inhibitor
C/C1=C\[C@@H](C)C/C=C/[C@H]2[C@@H]3O[C@]3(C)[C@@H](C)[C@H]3[C@H](Cc4c[nH]c5ccccc45)NC(=O)[C@]32C(=O)/C=C/C(=O)[C@@H]1O	1.3	31.6µM*	/	/	-0.9	7.5%
CN(C)CCCN1c2ccccc2Sc2ccccc21	-3.1	?	?	18.3µM*	-14.0	-17.9%[8.37 µM]
COc1ccc(Nc2nc(C)c3ccccc3n2)cc1	27.0*	32.9%	21.2%	?	135.0*	?
Cc1ccc2c(c1)N(C(=O)CCC(=O)N1CCN(c3ccccn3)CC1)CC(C)O2 (stereo unspecified)	1.4	-8.1%	/	/	-3.9	-9.7%
CN(C(=O)c1ccc(-c2nn(C)c(=O)c3ccccc23)cc1)C1CCCCC1	13.5	22.4µM*	?	?	11.7	?
CC1=CCC(COC(=O)Nc2ccccc2)CC1 (stereo unspecified)	51.3*	20.0%	?	0.3%[46.1 µM]	82.0*	-14.5%
COC(=O)c1sc(NC(=O)COc2ccccc2C)nc1C	21.4*	65.7%	-1.8%	3.8%[46.1 µM]	55.6	?
COc1cc(OC)cc(C(=O)NC(=S)NCCc2ccccc2)c1	14.1*	-0.2%	5.2%	-0.2%	46.9	-3.8%
COc1cccc(NC(=O)CSc2nc3ccccc3nc2N2CCCC2)c1	36.9*	3.2%	/	/	56.9*	10µM*
Cc1cc(C)c2c(=N)c3ccccc3n(CCCCCCCCn3c4ccccc4c(=N)c4c(C)cc(C)nc43)c2n1	/	0.0%	?	7.08µM*	/	-24.8%
COc1cccc(C2=CC(c3ccc(N(C)C)cc3)n3nnnc3N2)c1 (stereo unspecified)	25.5*	-6.9%	-28.1%	?	49.9*	-26.5%
CC1=C(C(=O)OCc2ccccc2)C(/C=C/c2ccccc2)NC(=S)N1 (stereo unspecified)	12.9	?	12.6µM*	?	22.3	8.91µM*
O=C(O)/C=C/C(=O)Nc1nccs1	5.3	-3.9%	21.3%[46.1 µM]	0.6%[46.1 µM]	1.6	17.9%
COc1ccc(Cl)c(NC(=O)C/C(C)=N/NC(=O)CCc2ccccc2)c1	-3.9	15.2%	?	?	-2.6	?
NNc1nnc2c3cc(F)ccc3n(CCc3ccccc3)c2n1	-2.3	-9.6%	?	10µM*	2.8	?
CCOc1ccc(N/C=C\C(=O)c2ccc3c(c2)OCO3)cc1	/	8.9%	1.0%	-5.9%	/	15.1%
Cc1cc(OCC(=O)c2cccc(C(F)(F)F)c2)n2cnnc2n1	-2.5	58.6%	-0.8%[46.1 µM]	9.1%[46.1 µM]	-7.6	-3.4%
CC(=O)NS(=O)(=O)c1ccc(N=c2ssc3c2-c2cc(C)c(C)cc2NC3(C)C)cc1	-5.6	-21.8%	?	?	-8.7	?
O=C(O)CCc1ccc(-c2ccccc2)o1	15.3*	-3.5%	1.7%	-1.2%	5.9	-17.7%
COC(=O)c1ccc2[nH]c(C)c(CN3CCCC3)c(=O)c2c1	0.7	-5.8%	8.5%	10.0%	50.9	12.3%
Cc1ccc2c(c1)c1nc3ccccc3nc1n2CCN1CCOCC1	10.9*	5.3%	?	-21.9%	6.2	12.6µM*
COC(=O)c1ccccc1C(=O)N1CCCC(CCC(=O)NCc2ccc(F)c(F)c2)C1 (stereo unspecified)	40.8*	3.7%	-4.8%[46.1 µM]	?	92.8*	3.9%
CNC(=S)N=Nc1c(O)[nH]c2ccccc12	6.4	8.3%	11.5%	7.3%	17.0*	-0.4%
COc1ccc(-c2nnc3ccc(SCC(=O)NCC4CCCO4)nn23)cc1 (stereo unspecified)	-2.3	4.8%	5.3%	1.5%	-5.5	?
COc1ccc(-n2cnc3cc(NS(=O)(=O)c4ccccc4)ccc32)cc1	20.9*	/	?	?	36.8*	?
SMILES	Cycloheximide cs	FMDV inh	LASV entry inh	Marburg entry inh	Shiga inhibitor	HCV inhibitor
O=C(NCc1ccc2c(c1)OCO2)c1ccc2c(=O)n(C3CCCC3)c(=O)[nH]c2c1	7.4	7.6%	13.9%	?	-11.8	?
O=C(NNc1nc(-c2ccccc2)cs1)c1ccccc1	18.5	24.1%	?	?	40.0	?
O=C(NCc1cccnc1)c1cc(Sc2ccccc2Cl)nc2ccccc12	-1.6	-25.0%	?	?	-6.6	?
COc1ccc(NC(=O)c2ccc3c(c2)NC(=O)CS3)cc1	/	30.9%	/	/	/	?
Cc1ccc(N2C(=O)CS(=O)C(c3ccccc3)C2=O)cc1C (stereo unspecified)	28.0*	45.3%	-2.2%	?	65.3*	?
Cc1ccc(Cl)cc1NC(=O)COC(=O)Cn1cnc2c1c(=O)n(C)c(=O)n2C	-4.5	-12.6%	?	-22.9%[46.1 µM]	5.3	-0.9%
CN(C)c1oc(-c2ccccc2Cl)nc1C#N	-0.4	14.0%	5.1%	-4.4%	-3.3	25.1µM*
COc1ccccc1N1CCN(C(=O)c2cc(-c3cccs3)on2)CC1	6.9	15.8%	-1.4%	?	22.8	-1.8%
Cc1cc(-c2nnc(SCC(=O)Nc3nccs3)o2)no1	19.7*	-5.0%	/	/	43.1*	9.8%
O=C(Nc1nccs1)c1ccc(Br)o1	33.4*	/	10.8%	22.4%	69.4*	-10.9%
O=C(c1ccco1)N1CCC(c2ccccc2)C1 (stereo unspecified)	24.2*	/	0.0%	9.6%	79.2*	23.4%
Cc1ccc(C(=O)NC(=C(Cl)Cl)S(=O)(=O)c2ccccc2)cc1	102.9*	?	?	?	161.0*	11.2µM*
CN(C(=O)COc1ccccc1C(=O)NCCOc1ccccc1)c1ccccc1	-3.0	8.91µM*	11.2µM*	?	-9.7	8.91µM*
O=c1[nH]c(-c2ccccn2)nc2sc(-c3ccccc3)cc12	48.8*	-66.7%	2.24µM*	?	118.4*	1.58µM*
O=C(NC1CC(=O)c2sccc21)c1ccc(Cl)cc1Cl (stereo unspecified)	31.5*	7.5%	6.5%[46.1 µM]	13.1%[46.1 µM]	33.4	-0.8%
Cc1ccc(-c2nc(CS(=O)CC(=O)NCCCc3ccccc3)c(C)o2)cc1 (stereo unspecified)	22.0*	6.4%	1.1%[46.1 µM]	-28.1%[46.1 µM]	2.4	-21.3%
Cc1cccc(OCc2nnc(SCc3cc(=O)[nH]c4ccccc34)n2-c2ccccc2)c1	-1.7	-8.0%	?	3.7%	-2.7	-12.6%
CCCc1cc(C(=O)OCC(=O)N(CCC)c2c(N)n(Cc3ccccc3)c(=O)[nH]c2=O)sc1C	/	-1.7%	-29.0%	?	/	?
CC(C)(C)OC(=O)NCc1ccc(CNC(=O)c2nc[nH]c2C(=O)N2CCN(c3ccccc3)CC2)cc1	/	20µM*	/	/	/	?
Cc1ccc(Cn2nc(C)c(NC(=O)C3CC3)c2C)cc1	-7.6	-12.7%	5.8%	-1.2%	1.2	5.8%
O=C(N/N=C/c1c(O)n(CCc2ccccc2)c(=O)[nH]c1=O)c1ccccc1O	23.7*	3.2%	/	-2.1%	28.7	?
CCCCC1=CC2=CC(=O)C(C)(OC(=O)C3CCCC3)C(=O)C2=CO1 (stereo unspecified)	-7.9	-19.1%	/	/	19.1	-0.7%
